Source: PubChem BioAssay AID1275 (Emory University Molecular Libraries Screening Center, 2008)
About 160 (16%) of roughly 1,000 compounds were called active. How the calls were made is not given here. The list shows a part of the results.

target: Neutrophil cytosol factor 1 (Homo sapiens) (UniProt P14598); assay: blockers of ligand binding to p47phox – biochemical, NADPH oxidase regulatory subunit, fluorescence polarization, dose response (AID 1275); conditions: at 12.5 µM
Sequence (P14598 whole entry, looked up): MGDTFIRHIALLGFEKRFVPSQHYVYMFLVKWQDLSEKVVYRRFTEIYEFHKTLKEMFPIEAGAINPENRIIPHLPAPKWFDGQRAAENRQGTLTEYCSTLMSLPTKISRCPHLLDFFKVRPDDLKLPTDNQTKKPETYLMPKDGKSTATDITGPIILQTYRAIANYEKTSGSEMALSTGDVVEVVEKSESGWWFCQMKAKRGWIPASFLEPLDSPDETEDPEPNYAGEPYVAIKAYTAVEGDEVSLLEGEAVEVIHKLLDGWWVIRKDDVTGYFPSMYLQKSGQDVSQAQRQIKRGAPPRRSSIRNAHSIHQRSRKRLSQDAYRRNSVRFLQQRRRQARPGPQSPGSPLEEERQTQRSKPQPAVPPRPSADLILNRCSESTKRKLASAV

Row | Structure (SMILES) | percent of control, lower = inhibition
1 | O=C1NC(=O)N(Cc2ccc(F)cc2)C(=O)/C1=C\c1ccc(N2CCCC2)cc1 | -40.7 (active)
